# Screening data: PubChem BioAssay, National Center for Advancing Translational Sciences (NCATS)
# This is a sample that favours compounds with a hit; in the whole collection about 12% have one here.
# Pf growth 96h: P. falciparum growth inhibition at 96 hour, primary screen for plastid delayed-death inhibitors; P. falciparum luciferase reporter growth, 96 h; Potency, µM (highest dose often 28.7 µM), inactives show at the highest dose activity change, negative = inhibition, actives largely listed as inhibitors; actives 6.9% (n = 320,000); further: on the % scale 0 is the no-effect control and ±100 the full control effect
#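 Delayed-death screen, second-generation endpoint: infected erythrocytes, 2% hematocrit, 0.05% parasitemia final; 96 hours at 37 C, 5% CO2; luciferase detection reagent; luminescence decrease equals reduced growth.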
# SARS PLP yeast: SARS-CoV PLP inhibition in yeast | Potency, µM (series often up to 32.9 µM), without a hit: at the highest dose activity, positive = growth rescue, usual class: activators | S. cerevisiae expressing SARS-CoV PLpro, growth rescue | AID 485353 | actives 0.19% (n = 330,000); calls by dose curve; further: 0% is about no effect; nearly all actives have a fitted effect of over 55% in size
# AmpC inh no detg: inhibitors of E. coli AmpC beta-lactamase without detergent; AmpC nitrocefin hydrolysis, absorbance 480 nm, 0.0001% Triton; actives 0.52% (n = 330,000); Potency, µM (series often up to 57.1 µM), without a hit: at the highest dose activity change, negative = inhibition, most hits filed as inhibitors; P00811;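 further: plate controls were no compound for no effect and no enzyme for full effect; nearly all actives have a fitted effect of over 20% in size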
# Target sequence (P00811 whole entry, looked up): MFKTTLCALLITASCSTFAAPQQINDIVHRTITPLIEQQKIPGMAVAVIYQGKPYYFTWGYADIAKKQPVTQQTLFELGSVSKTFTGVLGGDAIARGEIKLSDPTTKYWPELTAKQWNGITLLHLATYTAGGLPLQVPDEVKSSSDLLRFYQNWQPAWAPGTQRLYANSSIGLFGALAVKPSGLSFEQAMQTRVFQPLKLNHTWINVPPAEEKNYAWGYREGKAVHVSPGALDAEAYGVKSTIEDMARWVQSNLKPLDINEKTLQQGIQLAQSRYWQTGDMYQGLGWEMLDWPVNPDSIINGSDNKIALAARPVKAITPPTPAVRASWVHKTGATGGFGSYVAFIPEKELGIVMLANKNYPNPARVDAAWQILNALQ
#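 AmpC (5.3 nM in the dispensed reagent) in 20 mM phosphate pH 7.0 with 0.01% (detergent screen) or 0.0001% Triton X-100 was preincubated with compounds for 15 min at room temperature. Nitrocefin was then added from an 800 uM solution, and hydrolysis was followed at 480 nm.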
# Sm TGR block: inhibitors of Schistosoma mansoni thioredoxin glutathione reductase; purified TGR, DTNB reduction, TNB absorbance 405 nm; Potency, µM (top dose mostly 114 µM), for the others: at the top dose activity change, negative = inhibition, actives largely listed as inhibitors; actives 3% (n = 360,000); further: on the % scale 0 is the no-effect control and ±100 the full control effect; nearly all actives have a fitted effect of over 60% in size
#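 First, TGR (20 nM dispensed) and NADPH were mixed with compound. Second, a 15 min room-temperature incubation followed. Third, further NADPH and then DTNB were added to start the reaction. Finally, TNB absorbance was monitored kinetically.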
# AmpC detergent: inhibitors of E. coli AmpC beta-lactamase with detergent. actives 0.041% (n = 370,000). P00811. Potency, µM (top dose mostly 114 µM), for inactives: top-dose activity change, negative = inhibition, most hits filed as inhibitors. AmpC hydrolysis of nitrocefin, absorbance 480 nm, 0.01% Triton;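 further: 0% = no-compound wells and -100% = no-enzyme wells; nearly all actives have a fitted effect of over 25% in size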
#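 20 mM phosphate pH 7.0 + 0.01% (detergent screen) or 0.0001% Triton X-100; 5.3 nM AmpC reagent; cpd preinc 15 min RT; nitrocefin (800 uM stock) to start; A480 q20 s × 4 min; Activity was normalised to no-enzyme and no-compound control wells.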
# Pf growth 48h: P. falciparum growth inhibition at 48 hours (one generation); actives 5.9% (n = 310,000); Potency, µM (titrated, usually from 28.7 µM), for the others: at the highest dose activity change, negative = inhibition, most hits filed as inhibitors; P. falciparum luciferase growth in erythrocytes, 48 h; further: on the % scale 0 is the no-effect control and ±100 the full control effect
#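 Growth was read as firefly luciferase luminescence after a 48 h, 37 C, 5% CO2 exposure of compounds to reporter-bearing P. falciparum cultures (0.1% parasitemia, 2% hematocrit final) in Albumax-supplemented RPMI 1640.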
# * = called active by the depositor; i = inactive; u = inconclusive; x = not tested or not shown; [ ] = another dose, or the depositor's remark. Unless noted, the call rests on the fitted dose curve; in most records, active means well fitted curve in the direction sought with a large enough effect; inconclusive means small, poorly fitted or top-dose-only effect, or another doubt; inactive means no such curve, though single readings can be large; an effect the other way counts as inactive or inconclusive. Potency means the concentration at half of the fitted maximal effect.
SMILES,Pf growth 96h,SARS PLP yeast,AmpC inh no detg,Sm TGR block,AmpC detergent,Pf growth 48h
C/C=C(/C)C(=O)O[C@@H]1c2c(ccc3ccc(=O)oc23)OC(C)(C)[C@@H]1OC(C)=O,x,-5.0%,7.8%,x,x,x
CCn1ccnc1CN1CCc2c([nH]c3ccccc23)C1C1CCCCC1 (centres undefined),-17.0%,-0.5%,-2.0%,0.0%[57.1 µM],2.6%,u
Cc1nn(-c2ccccc2)c(N2CCCC2)c1/C=N/NC(=O)C1CC1,11.7µM*,2.5%,-15.5%,4.6%,6.8%,10.4µM*
CCN(Cc1ccc(OC)c(COC)c1)CC1CCCN(CCc2cccc(OC)c2)C1 (centres undefined),-12.1%,-5.7%,96.7%,-0.8%,-0.3%,u
Cc1ccc(C(=O)O/N=C/c2c(N3CCOCC3)n(C)c3ccccc23)cc1,3.29µM*,-23.4%,-3.1%,-16.4%,-14.8%,u
C#CCSc1nnc(CNS(=O)(=O)c2ccc(Br)cc2)n1C,34.3%,4.8%,-16.5%,10µM*,-9.3%,45.4%
O=C(CCn1c(=O)c2cccn2c2cccnc21)NCc1cccc(Br)c1,x,x,x,2.3%,16.2%,x
CC1CCCN(CCCNC(=O)C2CC(=O)N(CCc3ccccc3)C2)C1 (centres undefined),14.7µM*,3.6%,-1.9%,1.2%,3.0%,-6.8%
COc1ccc(N(CC(=O)NC(C)(C)C)C(=O)CCC(=O)Nc2nccs2)c(OC)c1,-16.6%,-0.9%,27.8%,11.2%,u,-7.9%
CC1CC(C)CN(C(=O)Cn2c(=O)n(CCCCC(=O)NCc3ccco3)c(=O)c3ccccc32)C1 (centres undefined),u,2.0%,51.5%,-0.6%,u,u
O=C(CS(=O)(=O)c1cccc2nsnc12)NCc1ccccc1,x,x,x,3.1%,0.2%,x
Cc1ccccc1NC(=O)C1CCCN1S(=O)(=O)c1ccccc1C(F)(F)F (centres undefined),u,-9.0%,-10.0%,-1.8%,-1.0%,u
CCOC(=O)c1cc(NC(=O)C2C3C=CC(O3)C2C(=O)O)cc(C(=O)OCC)c1 (centres undefined),11.7µM*,6.4%,-18.1%,u,-20.4%,u
COc1ccc(NS(=O)(=O)c2ccc3c(c2)n(C)c(=O)c(=O)n3C)cc1Cl,x,x,x,1.3%,2.6%,x
COc1ccc(-c2cccc([C@H]3[C@@H]4C=CC[C@@H](C)[C@@H]4C(=O)N3Cc3ccccc3)c2)cc1,x,5.9%,-3.5%,x,x,x
COCCNC(=O)C(c1ccco1)N(C(=O)Cn1nnc2ccccc21)c1cc(C)ccc1C (centres undefined),x,-0.5%,65.6%,7.6%,u,x
CCOC(=O)c1cc(NC(=O)C2C3CCC(O3)C2C(=O)O)cc(C(=O)OCC)c1 (centres undefined),u,3.8%,36.4%,0.8%,u,u
Cc1nn(-c2ccccc2)c(N2CCCC2)c1/C=N/NC(=O)c1ccccc1O,13.1µM*,-4.4%,-39.7%,-4.8%,-7.0%,8.28µM*
COc1cc(C2c3cc4c(cc3C(O[C@@H]3OC5COC(c6cccs6)OC5C(O)C3O)C3COC(=O)C23)OCO4)cc(OC)c1O (some centres undefined),0.477µM*,x,x,x,x,0.536µM*
CC1C/C(=N\NC(N)=S)c2cc(Cl)ccc2S1 (centres undefined),1.85µM*,2.6%,-29.8%,-1.5%,-6.7%,u
CCc1ccc(NC(=O)CC2C(=O)N(c3ccc(Cl)cc3)C(=O)N2C2CCCC2)cc1 (centres undefined),x,x,x,22.1%,5.1%,x
O=C(NC1CCCc2ccccc21)C1CCC(CNS(=O)(=O)c2cccc3nsnc23)CC1 (centres undefined),3.7µM*,4.9%,3.2%,4.7%,-17.6%,x
CN(Cc1ccc(C#CCCO)cc1)CC1CCCN(CCc2ccc(Cl)cc2)C1 (centres undefined),-11.8%,-2.8%,84.0%,-13.3%,-14.4%,5.22µM*
COc1ccccc1C(c1nnnn1Cc1ccco1)N1CCN(c2cccc(C)c2C)CC1 (centres undefined),u,-3.8%,-10.8%,-12.8%,1.4%,3.29µM*
Cc1ccc(CCN2CC(C(=O)NCCN3CCOCC3)CC2=O)cc1 (centres undefined),11.7µM*,4.5%,14.7%,6.3%,1.9%,12.9%
SMILES,Pf growth 96h,SARS PLP yeast,AmpC inh no detg,Sm TGR block,AmpC detergent,Pf growth 48h
CCN1C(=O)c2n[nH]c(C(=O)OC)c2C1=O,10.4µM*,9.7%,-5.7%,7.5%,3.2%,u
O=C(CP(=O)(c1ccccc1)c1ccccc1)Nc1cccc(CP(=O)(c2ccccc2)c2ccccc2)c1,7.38µM*,1.3%,81.1%,4.2%,-8.6%,u
COc1cccc(NC(=O)CN(C)C(C)C(=O)Nc2cc([N+](=O)[O-])ccc2Cl)c1 (centres undefined),-17.5%,1.4%,-27.6%,5.4%,5.6%,-16.2%
C/C(=N\NC(=O)c1ccc(Cn2cc([N+](=O)[O-])cn2)o1)c1cccc(NC(=O)c2cccnc2)c1,4.15µM*,19.3%,-13.6%,0.9%,-6.2%,-26.9%
CCOc1ccc(NS(=O)(=O)c2ccc(NC(=S)NC(C)=O)cc2)cc1,3.7µM*,0.5%,0.6%,7.9%,10.3%,u
CCn1ccnc1CN1CCc2c([nH]c3ccccc23)C1C(C)(C)C (centres undefined),32.1%,-1.6%,29.5%,-6.5%,1.5%,4.65µM*
CCCCCCCCCCCCCCCC[N+](C)(C)CCN(Cc1ccc(OC)cc1)c1ncccn1,1.85µM*,x,182.1%,-22.3%,u,3.7µM*
CCn1nc(C)c(NC(=O)CC23CC4CC(CC(C4)C2)C3)c1C,8.28µM*,-2.3%,20.2%,14.9%,15.5%,-13.9%
Nc1ccc(O)c(-c2nc3ccccc3s2)c1,u,-5.1%,-22.2%,-11.7%,-14.8%,u
COc1cccc2cc(-c3nc(Nc4cccc(C)c4)sc3C)c(=O)oc12,x,x,x,-9.8%,9.6%,x
Cc1ccccc1CNCc1c(C(=O)O)c(C)n(Cc2ccc(F)cc2Cl)c1C,x,x,x,5.0%,22.0%,x
Cc1cc(C)c2cccc(N)c2n1,-59.4%,0.5%,-9.4%,-9.1%,4.3%,22.3%
Cc1ccccc1C(=O)c1cccn1CC(=O)NCc1ccccc1,1.1%,-1.2%,-10.9%,-0.3%,-2.9%,28.4%
O=C(CSc1nc(-c2ccccc2)no1)N1CCCCC1,x,x,x,4.7%,6.8%,x
CCOC(=O)c1cc(CC)sc1N1C(=O)CC(Sc2ncccc2C(=O)O)C1=O (centres undefined),14.3%[5.75 µM],0.1%,-17.1%,25.1µM*,u,-8.0%[5.75 µM]
CCOC(=O)c1c(C)[nH]c(C=Nc2ccccc2)c1O,9.28µM*,2.6%,-6.8%,31.6µM*,-0.4%,-1.2%
